# Source: PubChem BioAssay (Tox21)
# A number with no mark means an inactive call. Results filed as inconclusive are left out. Where a call stands in place of a potency, no number is given. Active and inactive are the calls of the source. Unless noted, calls follow the shape of the full dose curve.
# How the values were obtained:
# [1] = Nuclear factor erythroid 2-related factor 2/antioxidant responsive element (Nrf2/ARE) small molecule agonists: qHTS cell viability counter screen in human keratinocytes (AID 1919968; active = well fitted curve in the direction sought with a large enough effect in the repeat runs; an effect the other way counts as inactive or inconclusive; also: nearly all actives have a fitted effect of over 55% in size; also: potency is read from the fitted curve at half-maximal effect)
# Method in brief: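 Stably transfected HaCaT (KeratinoSens), 1,500/well. Test agents in DMSO were applied for 23 h, 37 C/5% CO2. CellTiter-Fluor was incubated 1 h before the fluorescence read.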
# [2] = Nuclear factor erythroid 2-related factor 2/antioxidant responsive element (Nrf2/ARE) small molecule agonists: luciferase reporter gene qHTS assay in human keratinocytes (AID 1919969); also: nearly all actives have a fitted effect of over 35% in size
# [3] = biological target: Gonadotropin-releasing hormone receptor (Homo sapiens) (UniProt P30968); assay: Human gonadotropin-releasing hormone receptor (GnRHR) small molecule agonists, calcium flux assay in GnRHR-HEK293 cells (AID 1920063); also: nearly all actives have a fitted effect of over 35% in size
# Sequence of Gonadotropin-releasing hormone receptor (Homo sapiens) (P30968 whole entry, looked up): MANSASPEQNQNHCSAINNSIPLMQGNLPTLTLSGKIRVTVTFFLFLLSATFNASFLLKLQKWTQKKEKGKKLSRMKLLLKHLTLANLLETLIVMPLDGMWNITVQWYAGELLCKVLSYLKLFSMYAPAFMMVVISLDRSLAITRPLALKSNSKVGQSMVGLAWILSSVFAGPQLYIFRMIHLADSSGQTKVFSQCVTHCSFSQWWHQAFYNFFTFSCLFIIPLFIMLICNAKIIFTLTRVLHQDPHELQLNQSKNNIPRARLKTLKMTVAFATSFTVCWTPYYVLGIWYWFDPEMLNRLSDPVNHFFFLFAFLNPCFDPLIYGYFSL
# Method in brief: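 Stable human GnRHR HEK293 line. 18 h plating, then calcium dye for 1 h at 37 C. Agonist-mode compound addition from DMSO stocks; fluorescence monitored 3 min.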
# [4] = biological target: KiSS-1 receptor (Homo sapiens) (UniProt Q969F8); assay: Human kisspeptin (KISS1R) small molecule agonists, calcium flux assay in KISS1R-HEK293 cells (AID 1920064; active = well fitted curve in the direction sought with a large enough effect in the repeat runs; an effect the other way counts as inactive or inconclusive)
# Sequence of KiSS-1 receptor (Homo sapiens) (Q969F8 whole entry, looked up): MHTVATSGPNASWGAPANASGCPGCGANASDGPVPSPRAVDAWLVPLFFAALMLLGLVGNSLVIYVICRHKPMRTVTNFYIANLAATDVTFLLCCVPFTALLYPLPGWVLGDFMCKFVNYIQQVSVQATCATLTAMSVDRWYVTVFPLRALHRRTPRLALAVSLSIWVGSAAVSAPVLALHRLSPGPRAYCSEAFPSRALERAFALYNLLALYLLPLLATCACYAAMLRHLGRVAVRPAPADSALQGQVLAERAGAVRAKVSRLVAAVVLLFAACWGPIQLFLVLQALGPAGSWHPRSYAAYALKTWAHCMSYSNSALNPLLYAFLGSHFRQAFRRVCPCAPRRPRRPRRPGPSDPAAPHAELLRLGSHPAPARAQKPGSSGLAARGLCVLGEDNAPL
# Method in brief: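 After overnight (18 h) culture at 37 C/5% CO2, human KISS1R-HEK293 cells received calcium dye for 1 h, then test compound; emission at 540 nm (excitation 480 nm) was tracked for 3 min.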
# [5] = G protein-coupled receptor (GPCR) small molecule agonists, calcium flux assay: HEK293 wild type cell line counter screen (AID 1920065)
# Method in brief: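 Following 18 h incubation at 37 C/5% CO2, plates got calcium dye for 1 h; compounds, ATP or DMSO were then pinned in and fluorescence followed kinetically (480/540 nm).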
# [6] = p53 small molecule agonists, cell-based qHTS assay with rat liver microsomes (AID 1963578)
# Method in brief: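 p53RE-bla cells, 4,000/well, pre-incubated 5 h, then given compounds plus rat liver microsomes (0.5 mg/mL final) and NADPH (0.5 mg/mL final). Incubation 16 h at 37 C; beta-lactamase reporter read by LiveBLAzer fluorescence after 2 h at room temperature.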
# [7] = p53 small molecule agonists, cell-based qHTS assay with human liver microsomes: qHTS cell viability counter screen (AID 1963579); also: nearly all actives have a fitted effect of over 45% in size
# Method in brief: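 p53RE-bla cells, 4,000/well, dosed 5 hours after plating, with human liver microsomes (0.5 mg/mL final) plus NADPH (0.5 mg/mL final), 16 hours at 37 C. Viability read as CellTiter-Glo luminescence after 30 min at room temperature.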
# [8] = p53 small molecule agonists, cell-based qHTS assay with rat liver microsomes: qHTS cell viability counter screen (AID 1963580); also: nearly all actives have a fitted effect of over 45% in size
# Method in brief: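 Luminescent ATP readout (CellTiter-Glo, 30 min at room temperature) reports viability of p53RE-bla HCT-116 cells after 16 h at 37 C with test compounds under metabolic activation by rat liver microsomes and NADPH at 0.5 mg/mL final each.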
# [9] = p53 small molecule agonists, cell-based qHTS assay: qHTS cell viability counter screen (AID 1963581); also: nearly all actives have a fitted effect of over 45% in size; also: potency is read from the fitted curve at half-maximal effect
# Method in brief: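 qHTS counter screen: 16 h compound exposure at 37 C of p53RE-bla HCT-116 cells (4,000 per well, seeded 5 h prior), cell viability by ATP luminescence.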
# [10] = p53 small molecule agonists, cell-based qHTS assay (AID 1963582; active = well fitted activation curve with a large enough effect in the signal ratio in the repeat runs, not every such curve was filed as active; the % refers to the signal ratio)
# Method in brief: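 Measured: fluorescence from cleaved LiveBLAzer substrate. System: p53RE-bla cells, 16 h compound treatment at 37 C, 2 h substrate step at room temperature.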
# [11] = biological target: 5-hydroxytryptamine receptor 2A (Homo sapiens) (UniProt P28223); assay: 5-hydroxytryptamine receptor 2A (HTR2A) small molecule antagonists, cell-based qHTS assay (AID 1963586); also: nearly all actives have a fitted effect of over 45% in size
# Sequence of 5-hydroxytryptamine receptor 2A (Homo sapiens) (P28223 whole entry, looked up): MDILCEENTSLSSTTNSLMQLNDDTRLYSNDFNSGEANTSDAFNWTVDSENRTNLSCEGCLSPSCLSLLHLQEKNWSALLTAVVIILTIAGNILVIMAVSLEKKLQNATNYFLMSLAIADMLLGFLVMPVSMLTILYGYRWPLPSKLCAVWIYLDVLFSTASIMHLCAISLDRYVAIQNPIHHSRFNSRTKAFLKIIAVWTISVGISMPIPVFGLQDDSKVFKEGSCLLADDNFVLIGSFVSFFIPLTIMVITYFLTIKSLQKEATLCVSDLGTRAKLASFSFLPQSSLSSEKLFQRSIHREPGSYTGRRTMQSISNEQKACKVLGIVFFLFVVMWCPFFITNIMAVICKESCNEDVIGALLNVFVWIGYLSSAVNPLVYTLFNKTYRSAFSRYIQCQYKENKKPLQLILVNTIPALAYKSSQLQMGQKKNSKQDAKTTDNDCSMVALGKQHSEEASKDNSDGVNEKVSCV
# Method in brief: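 CHO cells stably expressing human HTR2A were plated for 18 h at 37 C, then loaded with calcium dye for 1 h. Compounds were preincubated 5 min at room temperature before DOI (4 nM solution) was added. Kinetic fluorescence was read for 3 min.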
# [12] = biological target: 5-hydroxytryptamine receptor 2A (Homo sapiens) (UniProt P28223); assay: 5-hydroxytryptamine receptor 2A (HTR2A) small molecule agonists, cell-based qHTS assay (AID 1963587); also: nearly all actives have a fitted effect of over 30% in size
# Method in brief: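 HTR2A-CHO cells, plated 18 h at 37 C/5% CO2, dye-loaded 1 h at 37 C; compounds in DMSO added by pin tool (agonist mode). Intracellular calcium flux read as kinetic fluorescence on FDSS over 2 min at 1 s intervals.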
# [13] = biological target: Muscarinic acetylcholine receptor M1 (Homo sapiens) (UniProt P11229); assay: Cholinergic receptor muscarinic 1 (CHRM1) small molecule antagonists, cell-based qHTS assay (AID 1963588); also: nearly all actives have a fitted effect of over 40% in size
# Sequence of Muscarinic acetylcholine receptor M1 (Homo sapiens) (P11229 whole entry, looked up): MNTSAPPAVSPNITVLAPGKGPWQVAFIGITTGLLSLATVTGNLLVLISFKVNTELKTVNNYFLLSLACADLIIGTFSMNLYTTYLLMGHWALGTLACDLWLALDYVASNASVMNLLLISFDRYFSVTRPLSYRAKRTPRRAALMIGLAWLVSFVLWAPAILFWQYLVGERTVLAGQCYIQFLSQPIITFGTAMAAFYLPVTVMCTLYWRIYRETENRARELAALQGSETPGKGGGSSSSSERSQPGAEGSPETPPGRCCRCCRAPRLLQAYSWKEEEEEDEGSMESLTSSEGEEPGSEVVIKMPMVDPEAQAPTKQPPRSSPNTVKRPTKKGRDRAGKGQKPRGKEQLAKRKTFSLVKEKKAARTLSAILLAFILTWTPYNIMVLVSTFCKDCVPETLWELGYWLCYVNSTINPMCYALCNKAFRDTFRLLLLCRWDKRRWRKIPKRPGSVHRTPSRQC
# Method in brief: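 Compounds were tested at 15 concentrations in three independent runs. Dye-loaded CHRM1-CHO cells were exposed 5 min at room temperature before stimulation by acetylcholine added at 50nM. Intracellular calcium was read kinetically on FDSS for 3 min.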
# [14] = biological target: Muscarinic acetylcholine receptor M1 (Homo sapiens) (UniProt P11229); assay: Cholinergic receptor muscarinic 1 (CHRM1) small molecule agonists, cell-based qHTS assay (AID 1963589); also: nearly all actives have a fitted effect of over 35% in size
# Method in brief: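 Kinetic fluorescence (1 s intervals) of calcium-sensitive dye in human M1 CHO cells after compound addition; cells pre-incubated 18 h at 37 C/5% CO2 and dye-loaded 1 h.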
# [15] = cAMP Responsive Elements (CRE) small molecule antagonists, cell-based qHTS assay (AID 1963591; active = well fitted inhibition curve with a large enough effect in the signal ratio in the repeat runs, not every such curve was filed as active; the % refers to the signal ratio)
# Method in brief: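 Reporter line CRE-bla HEK 293T in dialyzed-FBS DMEM; cells preincubated 18 h, treated 3 h with compound plus NKH477 (0.25 uM final); LiveBLAzer FRET, 2 h RT.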
# [16] = biological target: D(2) dopamine receptor (Homo sapiens) (UniProt P14416); assay: Dopamine D2 receptor (DRD2) small molecule agonists, cell-based qHTS assay (AID 1963594); also: nearly all actives have a fitted effect of over 35% in size
# Sequence of D(2) dopamine receptor (Homo sapiens) (P14416 whole entry, looked up): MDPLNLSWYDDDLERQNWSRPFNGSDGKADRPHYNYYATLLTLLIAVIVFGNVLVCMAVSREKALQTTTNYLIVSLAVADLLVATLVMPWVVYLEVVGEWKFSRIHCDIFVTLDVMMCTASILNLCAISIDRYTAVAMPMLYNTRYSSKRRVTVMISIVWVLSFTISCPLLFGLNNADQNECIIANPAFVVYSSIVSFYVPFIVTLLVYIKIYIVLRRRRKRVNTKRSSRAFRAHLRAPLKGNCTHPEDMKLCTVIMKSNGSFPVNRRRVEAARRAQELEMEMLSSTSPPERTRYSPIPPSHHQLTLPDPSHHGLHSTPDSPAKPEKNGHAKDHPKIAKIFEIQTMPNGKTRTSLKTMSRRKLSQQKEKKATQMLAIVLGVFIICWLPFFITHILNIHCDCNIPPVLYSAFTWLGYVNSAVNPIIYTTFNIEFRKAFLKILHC
# Method in brief: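 HEK293 cells stably expressing DRD2 were cultured 24 h at 37 C, then given Ro20-1724 (0.1 mM final) and compounds for 10 min at room temperature. NKH477 (200nM) was then added for 30 min. cAMP was read by HTRF.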
# [17] = cAMP Responsive Elements (CRE) small molecule agonists, cell-based qHTS assay (AID 1963590)
# Method in brief: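 Test agents in DMSO were incubated 3 h at 37 C/5% CO2 with CRE-bla HEK 293T cells seeded 18 h earlier; LiveBLAzer B/G FRET substrate was added and read after 2 h at room temperature.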
# [18] = biological target: Beta-2 adrenergic receptor (Homo sapiens) (UniProt P07550); assay: Adrenergic beta2 receptor (ADRB2) small molecule antagonists, cell-based qHTS assay (AID 1963592); also: series mostly up to about 92 µM; nearly all actives have a fitted effect of over 50% in size
# Sequence of Beta-2 adrenergic receptor (Homo sapiens) (P07550 whole entry, looked up): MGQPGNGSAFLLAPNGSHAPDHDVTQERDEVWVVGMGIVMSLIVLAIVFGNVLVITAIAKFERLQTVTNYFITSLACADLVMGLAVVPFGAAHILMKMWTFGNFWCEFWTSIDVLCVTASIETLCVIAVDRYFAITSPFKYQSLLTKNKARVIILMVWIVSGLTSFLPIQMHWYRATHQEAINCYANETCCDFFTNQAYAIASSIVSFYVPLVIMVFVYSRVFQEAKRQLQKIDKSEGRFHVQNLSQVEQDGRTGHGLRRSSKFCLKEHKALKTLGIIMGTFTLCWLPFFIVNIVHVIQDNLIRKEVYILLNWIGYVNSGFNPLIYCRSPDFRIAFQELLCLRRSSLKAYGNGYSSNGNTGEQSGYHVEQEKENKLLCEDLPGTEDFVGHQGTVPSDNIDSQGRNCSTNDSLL
# Method in brief: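 Assay format: CHO-ADRB2 cells, 18-20hr seeding at 37C/5% CO2, then compound plus 1nM isoproterenol agonist mix for 0.5hr RT. Homogeneous time-resolved fluorescence cAMP detection after 1hr, expressed as 665/615 nm ratio.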
# [19] = biological target: D(2) dopamine receptor (Homo sapiens) (UniProt P14416); assay: Dopamine D2 receptor (DRD2) small molecule antagonists, cell-based qHTS assay (AID 1963595; active = well fitted inhibition curve with a large enough effect in the signal ratio in the repeat runs, with a control signal flat; the % refers to the signal ratio)
# Method in brief: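 In this cell-based antagonist screen, compounds act for 10 min at room temperature before a 30 min challenge with 12 nM quinpirole and 200 nM NKH477. cAMP is quantified by HTRF competition in DRD2-HEK293 cells containing 0.1 mM Ro20-1724.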
# [20] = biological target: Beta-2 adrenergic receptor (Homo sapiens) (UniProt P07550); assay: Adrenergic beta2 receptor (ADRB2) small molecule agonists, cell-based qHTS assay (AID 1963593);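 also: CHO cells stably overexpressing human ADRB2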
# Method in brief: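 CHO cells stably over-expressing ADRB2 were plated overnight at 37C, then dosed with compounds plus a stimulation mix containing 100uM IBMX and 25uM Ro-20-1724 for 0.5hr at room temperature. cAMP was measured by HTRF competition, 1hr.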
smiles,measurement,setting,value
CC(=O)Oc1ccc2c(c1)CC[C@@H]1[C@@H]2CC[C@]2(C)[C@@H](O)CC[C@@H]12,Potency,[1],inactive
same,Potency,[2],inactive
same,Potency,[3],inactive
same,Potency,[4],inactive
same,Potency,[5],inactive
same,Potency,[6],inactive
same,Potency,[7],inactive
same,Potency,[8],inactive
same,Potency,[9],inactive
same,Potency,[10],inactive
same,Potency,[11],inactive
same,Potency,[12],inactive
same,Potency,[13],inactive
same,Potency,[14],inactive
same,Potency,[15],inactive
same,Potency,[16],inactive
CC(C)N(C)C,Potency,[1],inactive
same,Potency,[2],inactive
same,Potency,[3],inactive
same,Potency,[4],inactive
same,Potency,[5],inactive
same,Potency,[6],inactive
same,Potency,[7],inactive
same,Potency,[8],inactive
same,Potency,[9],inactive
same,Potency,[10],inactive
same,Potency,[12],inactive
same,Potency,[13],inactive
same,Potency,[14],inactive
same,Potency,[17],inactive
same,Potency,[15],inactive
same,Potency,[18],inactive
same,Potency,[16],inactive
same,Potency,[19],inactive
CC(=O)c1ccc[nH]1,Potency,[1],inactive
same,Potency,[2],inactive
same,Potency,[3],inactive
same,Potency,[4],inactive
same,Potency,[5],inactive
same,Potency,[6],inactive
same,Potency,[7],inactive
same,Potency,[8],inactive
same,Potency,[9],inactive
same,Potency,[10],inactive
same,Potency,[11],inactive
same,Potency,[12],inactive
same,Potency,[13],inactive
same,Potency,[14],inactive
same,Potency,[17],inactive
same,Potency,[18],inactive
same,Potency,[20],inactive
CCCOC(=O)CCCCC(=O)OCCC,Potency,[1],inactive
same,Potency,[2],inactive
same,Potency,[3],inactive
same,Potency,[4],inactive
same,Potency,[5],inactive
same,Potency,[6],inactive
same,Potency,[7],inactive
same,Potency,[8],inactive
same,Potency,[9],inactive
same,Potency,[10],inactive
same,Potency,[12],inactive
same,Potency,[13],inactive
same,Potency,[14],inactive
same,Potency,[17],inactive
same,Potency,[15],inactive
same,Potency,[18],inactive
same,Potency,[16],inactive
same,Potency,[19],inactive
NC(CSCC(=O)O)C(=O)O (stereo unspecified),Potency,[1],inactive
same,Potency,[2],inactive
same,Potency,[3],inactive
same,Potency,[4],inactive
same,Potency,[5],inactive
same,Potency,[6],inactive
same,Potency,[7],inactive
same,Potency,[8],inactive
same,Potency,[9],inactive
same,Potency,[10],inactive
same,Potency,[11],inactive
same,Potency,[13],inactive
same,Potency,[14],inactive
same,Potency,[17],inactive
same,Potency,[15],inactive
same,Potency,[18],inactive
same,Potency,[16],inactive
same,Potency,[19],inactive
CCc1cc(C2=C(C(=O)O)N(c3ccccc3C(F)(F)F)S(=O)(=O)c3ccccc32)cc2c1OCO2,Potency,[1],inactive
same,Potency,[2],inactive
same,Potency,[3],inactive
same,Potency,[4],inactive
same,Potency,[5],inactive
same,Potency,[6],inactive
same,Potency,[7],inactive
same,Potency,[8],inactive
same,Potency,[9],inactive
same,Potency,[11],inactive
same,Potency,[12],inactive
same,Potency,[13],inactive
same,Potency,[14],inactive
same,Potency,[18],inactive
CC(C)(C)CC(C)(C)c1ccc(O)c(Cc2ccc(Cl)cc2Cl)c1,Potency,[1],8.41 µM (active)
same,Potency,[2],inactive
same,Potency,[3],inactive
same,Potency,[4],inactive
same,Potency,[5],inactive
same,Potency,[6],inactive
same,Potency,[7],inactive
same,Potency,[8],inactive
same,Potency,[9],8.9 µM (active)
same,Potency,[11],inactive
same,Potency,[12],inactive
same,Potency,[13],inactive
same,Potency,[14],inactive
same,Potency,[18],inactive
same,Potency,[20],inactive
same,Potency,[16],inactive
Cn1ccc2cc3c(cc21)CCN3C(=O)Nc1cccnc1,"activity change, negative = cytotoxicity",[1],3.31% [at 19 µM]
same,"activity, positive = activation",[2],26.3% [at 19 µM]
same,activity change,[3],"-0.165% [at 11.8 µM, stronger effect = higher value]"
same,activation,[4],-2.7% [at 15.8 µM]
same,activation,[5],0.454% [at 11.8 µM]
same,activation,[6],-2.12% [at 13.6 µM]
same,"activity change, negative = cytotoxicity",[7],-7.75% [at 13.5 µM]
same,"activity change, negative = cytotoxicity",[8],-3.54% [at 13.5 µM]
same,"activity change, negative = cytotoxicity",[9],-10.9% [at 13.5 µM]
same,activation,[10],-0.168% [at 13.5 µM]
same,activation,[12],-6.77% [at 15.9 µM]
same,"activity, negative = inhibition",[13],8.54% [at 12.6 µM]
same,activation,[14],-0.375% [at 15.8 µM]
same,activation,[17],13.1% [at 19 µM]
same,"activity change, negative = inhibition",[15],0.0268% [at 18.9 µM]
same,"activity change, negative = inhibition",[18],0.687% [at 19 µM]
same,activation,[20],-9.02% [at 19 µM]
same,activation,[16],16.6% [at 19 µM]
same,"activity change, negative = inhibition",[19],-0.697% [at 18.9 µM]
